# Tests used:
# Experiment in all cases: DAPPL (digital affinity profiling via proximity ligation, sequencing); 10 mM Tris-HCl pH 7.5, 50 mM NaCl, 1 mM DTT, 4% glycerol, room temperature, 30 min; GST-TFs on glutathione beads, 16-mer random dsDNA library, 0.1% formaldehyde crosslink after washing; high values mean tight binding
# [1] = target: T1, FLI1 (Homo sapiens, UniProt Q01543 1-452); details: protein: recombinant; tags: N-terminal GST; dsDNA, one strand shown
# T1 sequence: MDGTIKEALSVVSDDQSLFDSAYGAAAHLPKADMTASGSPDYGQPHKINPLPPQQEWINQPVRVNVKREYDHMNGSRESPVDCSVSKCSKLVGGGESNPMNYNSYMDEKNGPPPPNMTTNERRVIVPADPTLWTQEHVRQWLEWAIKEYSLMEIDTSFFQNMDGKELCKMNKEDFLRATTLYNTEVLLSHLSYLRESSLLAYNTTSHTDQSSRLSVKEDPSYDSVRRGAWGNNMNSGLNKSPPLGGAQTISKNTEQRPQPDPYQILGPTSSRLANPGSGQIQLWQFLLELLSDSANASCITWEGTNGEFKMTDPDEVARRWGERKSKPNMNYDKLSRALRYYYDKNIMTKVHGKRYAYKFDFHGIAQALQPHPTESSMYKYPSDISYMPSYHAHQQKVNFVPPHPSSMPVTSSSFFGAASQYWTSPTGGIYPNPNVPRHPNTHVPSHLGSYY
# Method in brief: (§1)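 Human transcription factors fused to GST were expressed in yeast, captured on glutathione beads, given DNA barcodes and pooled with a GST-only negative control. Pools were incubated with 200 nmole of a 16-mer random double-stranded DNA library in Tris/NaCl/DTT/glycerol buffer at room temperature for 30 min. They were then washed, crosslinked with 0.1% formaldehyde, proximity-ligated (BsaI/T4 ligase, 1 h, 37 °C), PCR-amplified and sequenced on an Illumina NextSeq500. Binding signal is each 6-mer's read frequency for a factor divided by its frequency for the GST control.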
# [2] = target: T2, ELK1 (Homo sapiens, UniProt P19419 1-428); details: protein: recombinant; tags: N-terminal GST; dsDNA, one strand shown
# T2 sequence: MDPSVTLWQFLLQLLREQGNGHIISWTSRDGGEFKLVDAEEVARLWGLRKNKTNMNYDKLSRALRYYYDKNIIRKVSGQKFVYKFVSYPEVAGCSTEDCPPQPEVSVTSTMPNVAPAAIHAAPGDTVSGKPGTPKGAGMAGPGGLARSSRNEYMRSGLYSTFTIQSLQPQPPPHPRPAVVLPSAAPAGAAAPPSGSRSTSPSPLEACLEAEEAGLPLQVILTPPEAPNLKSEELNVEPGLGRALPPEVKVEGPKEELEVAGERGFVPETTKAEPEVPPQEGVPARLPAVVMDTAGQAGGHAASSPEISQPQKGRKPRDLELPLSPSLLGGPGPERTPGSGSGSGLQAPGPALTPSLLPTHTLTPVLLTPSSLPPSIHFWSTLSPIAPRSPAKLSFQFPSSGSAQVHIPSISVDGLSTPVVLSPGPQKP
# Method in brief: as §1
# [3] = target: T3, GABPA (Homo sapiens, UniProt Q06546 1-454); details: protein: recombinant; tags: N-terminal GST; dsDNA, one strand shown
# T3 sequence: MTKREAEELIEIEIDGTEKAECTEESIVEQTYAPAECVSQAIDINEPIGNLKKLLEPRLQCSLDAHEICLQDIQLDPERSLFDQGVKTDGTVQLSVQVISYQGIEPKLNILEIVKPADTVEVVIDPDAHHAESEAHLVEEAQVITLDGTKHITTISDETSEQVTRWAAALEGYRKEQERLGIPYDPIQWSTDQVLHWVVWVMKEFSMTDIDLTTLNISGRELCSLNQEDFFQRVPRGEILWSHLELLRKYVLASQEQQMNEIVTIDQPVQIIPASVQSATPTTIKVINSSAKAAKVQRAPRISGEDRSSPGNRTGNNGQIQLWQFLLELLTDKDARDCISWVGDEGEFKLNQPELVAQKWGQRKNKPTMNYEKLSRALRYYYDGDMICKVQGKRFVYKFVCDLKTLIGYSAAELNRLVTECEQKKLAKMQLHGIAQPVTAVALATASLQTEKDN
# Method in brief: as §1
# [4] = target: T4, ERG (Homo sapiens, UniProt P11308 1-479); details: protein: recombinant; tags: N-terminal GST; dsDNA, one strand shown
# T4 sequence: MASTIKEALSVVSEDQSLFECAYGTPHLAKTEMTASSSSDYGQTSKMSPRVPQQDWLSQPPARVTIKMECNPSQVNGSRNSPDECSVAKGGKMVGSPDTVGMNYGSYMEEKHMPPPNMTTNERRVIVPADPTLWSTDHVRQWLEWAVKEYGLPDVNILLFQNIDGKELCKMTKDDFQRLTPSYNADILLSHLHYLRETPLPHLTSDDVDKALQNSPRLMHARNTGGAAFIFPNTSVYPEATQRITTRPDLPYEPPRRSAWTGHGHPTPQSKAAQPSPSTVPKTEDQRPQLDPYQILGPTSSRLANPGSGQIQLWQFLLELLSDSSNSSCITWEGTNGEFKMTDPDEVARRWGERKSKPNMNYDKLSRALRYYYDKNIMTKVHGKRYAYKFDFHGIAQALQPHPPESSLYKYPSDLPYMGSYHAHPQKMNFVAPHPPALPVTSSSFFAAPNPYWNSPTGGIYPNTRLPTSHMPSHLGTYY
# Method in brief: as §1
# [5] = target: ELF1 (Homo sapiens, UniProt P32519 1-619); details: protein: recombinant; tags: N-terminal GST; dsDNA, one strand shown
# Chain of ELF1 (P32519 whole entry): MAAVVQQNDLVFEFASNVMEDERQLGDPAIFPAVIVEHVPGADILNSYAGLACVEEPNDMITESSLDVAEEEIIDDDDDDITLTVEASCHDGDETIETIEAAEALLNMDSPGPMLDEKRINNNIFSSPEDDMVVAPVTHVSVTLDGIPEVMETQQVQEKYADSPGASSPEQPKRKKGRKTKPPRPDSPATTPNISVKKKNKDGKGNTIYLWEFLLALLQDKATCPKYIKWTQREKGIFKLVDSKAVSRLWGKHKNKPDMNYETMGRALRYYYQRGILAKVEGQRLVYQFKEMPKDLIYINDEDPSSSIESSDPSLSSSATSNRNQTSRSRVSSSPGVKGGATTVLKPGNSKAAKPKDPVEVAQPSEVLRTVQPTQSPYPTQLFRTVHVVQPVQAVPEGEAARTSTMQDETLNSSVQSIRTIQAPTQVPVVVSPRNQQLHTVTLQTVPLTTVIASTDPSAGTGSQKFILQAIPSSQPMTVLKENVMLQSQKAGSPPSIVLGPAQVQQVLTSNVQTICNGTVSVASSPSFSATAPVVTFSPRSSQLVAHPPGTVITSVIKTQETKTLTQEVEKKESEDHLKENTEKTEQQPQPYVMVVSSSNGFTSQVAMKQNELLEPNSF
# Method in brief: as §1
# [6] = target: T5, EHF (Homo sapiens, UniProt Q9NZC4 1-300); details: protein: recombinant; tags: N-terminal GST; dsDNA, one strand shown
# T5 sequence: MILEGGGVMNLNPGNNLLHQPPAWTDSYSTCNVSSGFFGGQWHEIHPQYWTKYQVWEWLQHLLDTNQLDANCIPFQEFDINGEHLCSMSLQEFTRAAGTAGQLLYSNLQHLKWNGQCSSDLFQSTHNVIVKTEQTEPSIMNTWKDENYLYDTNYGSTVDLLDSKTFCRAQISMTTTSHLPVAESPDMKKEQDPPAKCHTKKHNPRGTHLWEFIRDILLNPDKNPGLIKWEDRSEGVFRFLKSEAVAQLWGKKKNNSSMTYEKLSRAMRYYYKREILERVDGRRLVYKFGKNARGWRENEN
# Method in brief: as §1
# [7] = target: SPI1 (Homo sapiens, UniProt P17947 1-270); details: protein: recombinant; tags: N-terminal GST; dsDNA, one strand shown
# Method in brief: as §1
# [8] = target: SPIB (Homo sapiens, UniProt Q01892 1-262); details: protein: recombinant; tags: N-terminal GST; dsDNA, one strand shown
# Chain of SPIB (Q01892 whole entry): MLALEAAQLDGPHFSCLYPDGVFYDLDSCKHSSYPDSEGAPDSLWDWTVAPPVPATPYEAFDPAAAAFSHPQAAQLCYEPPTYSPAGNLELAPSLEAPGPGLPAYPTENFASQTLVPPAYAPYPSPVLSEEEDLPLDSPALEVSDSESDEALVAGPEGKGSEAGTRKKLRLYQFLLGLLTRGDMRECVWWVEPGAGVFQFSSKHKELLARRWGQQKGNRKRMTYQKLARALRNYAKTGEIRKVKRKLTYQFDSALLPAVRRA
# Method in brief: as §1
# [9] = target: T6, ELK3 (Homo sapiens, UniProt P41970 1-407); details: protein: recombinant; tags: N-terminal GST; dsDNA, one strand shown
# T6 sequence: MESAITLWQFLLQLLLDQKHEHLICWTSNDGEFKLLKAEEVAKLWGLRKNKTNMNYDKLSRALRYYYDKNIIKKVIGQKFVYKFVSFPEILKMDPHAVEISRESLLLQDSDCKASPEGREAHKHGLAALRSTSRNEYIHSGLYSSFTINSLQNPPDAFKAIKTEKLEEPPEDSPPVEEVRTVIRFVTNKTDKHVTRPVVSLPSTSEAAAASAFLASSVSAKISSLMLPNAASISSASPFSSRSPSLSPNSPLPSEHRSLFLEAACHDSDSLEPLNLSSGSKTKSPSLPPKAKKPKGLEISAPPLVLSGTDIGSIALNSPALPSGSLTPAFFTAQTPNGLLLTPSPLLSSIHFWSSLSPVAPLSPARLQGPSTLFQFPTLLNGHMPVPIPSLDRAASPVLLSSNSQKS
# Method in brief: as §1
# [10] = target: T7, FEV (Homo sapiens, UniProt Q99581 1-238); details: protein: recombinant; tags: N-terminal GST; dsDNA, one strand shown
# T7 sequence: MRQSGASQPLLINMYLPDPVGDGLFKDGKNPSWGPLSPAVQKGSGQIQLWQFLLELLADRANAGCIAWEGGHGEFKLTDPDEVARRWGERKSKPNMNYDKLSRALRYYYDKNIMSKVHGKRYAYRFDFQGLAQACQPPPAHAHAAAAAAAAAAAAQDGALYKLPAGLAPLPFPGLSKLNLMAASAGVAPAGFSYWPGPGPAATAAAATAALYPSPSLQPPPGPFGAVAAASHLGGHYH
# Method in brief: as §1
# [11] = target: ETV5 (Homo sapiens, UniProt P41161 1-510); details: protein: recombinant; tags: N-terminal GST; dsDNA, one strand shown
# Chain of ETV5 (P41161 whole entry): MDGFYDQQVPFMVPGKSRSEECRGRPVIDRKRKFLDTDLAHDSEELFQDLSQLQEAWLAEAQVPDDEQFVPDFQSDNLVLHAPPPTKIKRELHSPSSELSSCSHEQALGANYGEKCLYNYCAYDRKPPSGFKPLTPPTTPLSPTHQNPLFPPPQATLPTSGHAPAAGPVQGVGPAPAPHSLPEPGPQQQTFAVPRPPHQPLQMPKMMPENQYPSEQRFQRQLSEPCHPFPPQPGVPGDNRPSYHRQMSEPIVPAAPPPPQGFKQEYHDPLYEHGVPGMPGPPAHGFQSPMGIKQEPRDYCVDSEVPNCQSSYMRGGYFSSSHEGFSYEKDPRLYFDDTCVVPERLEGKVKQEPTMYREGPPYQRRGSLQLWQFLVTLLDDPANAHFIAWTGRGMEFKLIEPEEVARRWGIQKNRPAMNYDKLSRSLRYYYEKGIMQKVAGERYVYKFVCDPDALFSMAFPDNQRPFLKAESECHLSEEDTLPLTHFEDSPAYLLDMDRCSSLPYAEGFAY
# Method in brief: as §1
# [12] = target: HSF1 (Homo sapiens, UniProt Q00613 1-529); details: protein: recombinant; tags: N-terminal GST; chain copies: 3; dsDNA, one strand shown
# Chain of HSF1 (Q00613 whole entry): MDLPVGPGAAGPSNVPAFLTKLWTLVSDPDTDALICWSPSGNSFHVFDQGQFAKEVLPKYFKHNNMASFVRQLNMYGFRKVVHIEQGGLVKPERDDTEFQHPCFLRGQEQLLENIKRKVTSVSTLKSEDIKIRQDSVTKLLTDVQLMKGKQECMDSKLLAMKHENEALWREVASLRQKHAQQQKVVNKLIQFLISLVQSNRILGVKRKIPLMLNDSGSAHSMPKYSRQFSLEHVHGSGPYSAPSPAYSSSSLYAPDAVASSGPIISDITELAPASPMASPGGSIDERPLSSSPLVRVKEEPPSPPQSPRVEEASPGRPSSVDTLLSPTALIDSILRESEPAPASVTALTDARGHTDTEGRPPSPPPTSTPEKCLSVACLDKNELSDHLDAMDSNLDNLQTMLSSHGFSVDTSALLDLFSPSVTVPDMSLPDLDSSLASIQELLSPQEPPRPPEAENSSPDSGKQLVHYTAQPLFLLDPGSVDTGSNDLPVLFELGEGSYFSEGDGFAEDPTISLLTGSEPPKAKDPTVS
# Method in brief: as §1
# [13] = target: T8, SPIC (Homo sapiens, UniProt Q8N5J4 1-248); details: protein: recombinant; tags: N-terminal GST; dsDNA, one strand shown
# T8 sequence: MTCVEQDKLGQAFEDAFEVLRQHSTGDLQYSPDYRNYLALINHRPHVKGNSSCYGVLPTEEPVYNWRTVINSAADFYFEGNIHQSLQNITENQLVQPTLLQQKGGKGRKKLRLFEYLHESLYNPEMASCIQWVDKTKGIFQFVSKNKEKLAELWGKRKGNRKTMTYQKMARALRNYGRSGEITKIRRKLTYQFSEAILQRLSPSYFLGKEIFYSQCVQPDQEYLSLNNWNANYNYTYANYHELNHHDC
# Method in brief: as §1
# [14] = target: ELF4 (Homo sapiens, UniProt Q99607 1-663); details: protein: recombinant; tags: N-terminal GST; dsDNA, one strand shown
# Chain of ELF4 (Q99607 whole entry): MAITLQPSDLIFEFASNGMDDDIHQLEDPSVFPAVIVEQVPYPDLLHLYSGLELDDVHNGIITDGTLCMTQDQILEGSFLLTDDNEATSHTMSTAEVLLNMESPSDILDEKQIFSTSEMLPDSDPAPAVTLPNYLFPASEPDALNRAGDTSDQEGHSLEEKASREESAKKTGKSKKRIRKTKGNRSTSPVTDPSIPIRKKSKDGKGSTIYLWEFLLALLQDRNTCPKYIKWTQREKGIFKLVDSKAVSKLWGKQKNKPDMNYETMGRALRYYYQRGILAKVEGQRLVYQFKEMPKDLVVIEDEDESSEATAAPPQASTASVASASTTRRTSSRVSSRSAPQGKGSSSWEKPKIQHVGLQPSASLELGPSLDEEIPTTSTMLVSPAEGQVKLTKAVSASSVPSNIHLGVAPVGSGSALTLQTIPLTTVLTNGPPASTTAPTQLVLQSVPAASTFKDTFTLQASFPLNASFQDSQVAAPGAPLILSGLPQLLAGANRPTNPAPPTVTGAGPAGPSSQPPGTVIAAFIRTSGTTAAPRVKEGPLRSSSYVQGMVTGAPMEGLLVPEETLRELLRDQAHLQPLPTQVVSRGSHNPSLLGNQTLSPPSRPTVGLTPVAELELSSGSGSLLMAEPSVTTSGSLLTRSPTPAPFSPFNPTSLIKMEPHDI
# Method in brief: as §1
# [15] = target: T9, ELK4 (Homo sapiens, UniProt P28324-2 1-405); details: protein: recombinant; tags: N-terminal GST; dsDNA, one strand shown
# T9 sequence: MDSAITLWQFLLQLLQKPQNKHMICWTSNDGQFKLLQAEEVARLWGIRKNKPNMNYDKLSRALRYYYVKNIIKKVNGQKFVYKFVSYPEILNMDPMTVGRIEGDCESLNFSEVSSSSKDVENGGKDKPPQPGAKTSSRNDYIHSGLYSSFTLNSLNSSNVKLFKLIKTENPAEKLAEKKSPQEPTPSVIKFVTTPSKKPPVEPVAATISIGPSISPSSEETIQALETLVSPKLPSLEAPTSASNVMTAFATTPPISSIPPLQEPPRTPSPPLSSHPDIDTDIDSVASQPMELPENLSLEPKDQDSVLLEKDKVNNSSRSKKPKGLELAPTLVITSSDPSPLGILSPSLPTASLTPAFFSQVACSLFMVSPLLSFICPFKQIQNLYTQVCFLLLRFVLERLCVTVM
# Method in brief: as §1
# [16] = target: T10, ETV2 (Homo sapiens, UniProt O00321 1-342); details: protein: recombinant; tags: N-terminal GST; dsDNA, one strand shown
# T10 sequence: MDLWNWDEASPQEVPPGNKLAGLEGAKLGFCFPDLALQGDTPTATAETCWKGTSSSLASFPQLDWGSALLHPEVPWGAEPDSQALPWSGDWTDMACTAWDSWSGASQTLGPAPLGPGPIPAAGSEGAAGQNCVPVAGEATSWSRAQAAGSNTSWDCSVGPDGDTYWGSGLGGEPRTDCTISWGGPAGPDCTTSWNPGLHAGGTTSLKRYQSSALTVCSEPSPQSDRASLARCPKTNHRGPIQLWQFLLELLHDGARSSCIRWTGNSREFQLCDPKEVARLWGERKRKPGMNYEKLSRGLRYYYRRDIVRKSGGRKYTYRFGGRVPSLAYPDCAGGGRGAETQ
# Method in brief: as §1
# [17] = target: T11, ELF3 (Homo sapiens, UniProt P78545 1-371); details: protein: recombinant; tags: N-terminal GST; dsDNA, one strand shown
# T11 sequence: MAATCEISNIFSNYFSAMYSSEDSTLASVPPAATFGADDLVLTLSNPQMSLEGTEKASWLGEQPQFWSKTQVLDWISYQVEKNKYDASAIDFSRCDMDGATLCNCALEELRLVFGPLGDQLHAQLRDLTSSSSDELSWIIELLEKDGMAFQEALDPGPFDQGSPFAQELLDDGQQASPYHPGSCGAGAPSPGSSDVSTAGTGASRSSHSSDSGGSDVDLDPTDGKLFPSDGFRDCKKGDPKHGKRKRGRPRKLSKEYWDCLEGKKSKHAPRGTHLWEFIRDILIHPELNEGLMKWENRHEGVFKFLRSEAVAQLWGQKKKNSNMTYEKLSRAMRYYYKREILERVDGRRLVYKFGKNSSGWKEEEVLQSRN
# Method in brief: as §1
# [18] = target: CRX (Homo sapiens, UniProt O43186 1-299); details: protein: recombinant; tags: N-terminal GST; dsDNA, one strand shown
# Chain of CRX (O43186 whole entry): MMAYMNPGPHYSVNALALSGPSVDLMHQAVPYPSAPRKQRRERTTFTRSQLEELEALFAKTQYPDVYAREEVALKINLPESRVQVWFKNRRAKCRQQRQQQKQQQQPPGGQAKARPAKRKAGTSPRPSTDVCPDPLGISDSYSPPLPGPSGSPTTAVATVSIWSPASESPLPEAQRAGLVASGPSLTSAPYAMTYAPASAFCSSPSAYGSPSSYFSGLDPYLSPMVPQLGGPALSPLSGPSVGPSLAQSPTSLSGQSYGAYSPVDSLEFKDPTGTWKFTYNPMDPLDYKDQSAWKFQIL
# Method in brief: as §1
# [19] = target: ETV1 (Homo sapiens, UniProt P50549 1-477); details: protein: recombinant; tags: N-terminal GST; dsDNA, one strand shown
# Chain of ETV1 (P50549 whole entry): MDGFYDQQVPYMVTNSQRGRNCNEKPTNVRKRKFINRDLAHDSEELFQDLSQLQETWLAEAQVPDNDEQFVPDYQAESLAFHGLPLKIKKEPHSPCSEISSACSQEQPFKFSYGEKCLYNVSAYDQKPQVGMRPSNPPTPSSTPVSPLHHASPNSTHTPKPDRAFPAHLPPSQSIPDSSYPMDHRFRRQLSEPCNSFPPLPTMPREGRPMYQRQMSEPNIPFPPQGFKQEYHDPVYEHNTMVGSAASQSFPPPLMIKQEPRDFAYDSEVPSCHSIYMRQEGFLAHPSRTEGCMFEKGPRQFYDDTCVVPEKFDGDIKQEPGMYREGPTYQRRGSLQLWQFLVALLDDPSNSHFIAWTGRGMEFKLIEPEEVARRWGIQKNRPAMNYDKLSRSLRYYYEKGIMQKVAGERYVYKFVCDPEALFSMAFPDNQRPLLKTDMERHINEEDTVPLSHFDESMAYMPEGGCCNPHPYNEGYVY
# Method in brief: as §1
sequence,measurement,setting,value
ACTTTA,binding signal,[1],"1.12 fold enrichment (6-mer frequency, TF over GST control)"
same,binding signal,[2],"1.26 fold enrichment (6-mer frequency, TF over GST control)"
same,binding signal,[3],"1.29 fold enrichment (6-mer frequency, TF over GST control)"
same,binding signal,[4],"1.17 fold enrichment (6-mer frequency, TF over GST control)"
same,binding signal,[5],"1.21 fold enrichment (6-mer frequency, TF over GST control)"
same,binding signal,[6],"1.2 fold enrichment (6-mer frequency, TF over GST control)"
same,binding signal,[7],"1.33 fold enrichment (6-mer frequency, TF over GST control)"
same,binding signal,[8],"1.19 fold enrichment (6-mer frequency, TF over GST control)"
same,binding signal,[9],"1.22 fold enrichment (6-mer frequency, TF over GST control)"
same,binding signal,[10],"1.15 fold enrichment (6-mer frequency, TF over GST control)"
same,binding signal,[11],"1.21 fold enrichment (6-mer frequency, TF over GST control)"
same,binding signal,[12],"1.33 fold enrichment (6-mer frequency, TF over GST control)"
same,binding signal,[13],"1.21 fold enrichment (6-mer frequency, TF over GST control)"
same,binding signal,[14],"1.23 fold enrichment (6-mer frequency, TF over GST control)"
same,binding signal,[15],"1.15 fold enrichment (6-mer frequency, TF over GST control)"
same,binding signal,[16],"1.26 fold enrichment (6-mer frequency, TF over GST control)"
same,binding signal,[17],"1.23 fold enrichment (6-mer frequency, TF over GST control)"
same,binding signal,[18],"1.54 fold enrichment (6-mer frequency, TF over GST control)"
same,binding signal,[19],"1.21 fold enrichment (6-mer frequency, TF over GST control)"

# From article PMC7862700, “An all-to-all approach to the identification of sequence-specific readers for epigenetic DNA modifications on cytosine”
